SMILES strings stand for the structures. Results filed as inconclusive are left out. Active and inactive are the calls of the source. Calls follow the shape of the dose curve; as a rule, active = well fitted curve in the direction sought with a large enough effect; inconclusive = small, poorly fitted or top-dose-only effect, or effect the other way, or another doubt; inactive = no such curve, though single readings can be large or run the other way.

Sequence of Alpha-galactosidase A (Homo sapiens) (P06280 32-429 limits assumed): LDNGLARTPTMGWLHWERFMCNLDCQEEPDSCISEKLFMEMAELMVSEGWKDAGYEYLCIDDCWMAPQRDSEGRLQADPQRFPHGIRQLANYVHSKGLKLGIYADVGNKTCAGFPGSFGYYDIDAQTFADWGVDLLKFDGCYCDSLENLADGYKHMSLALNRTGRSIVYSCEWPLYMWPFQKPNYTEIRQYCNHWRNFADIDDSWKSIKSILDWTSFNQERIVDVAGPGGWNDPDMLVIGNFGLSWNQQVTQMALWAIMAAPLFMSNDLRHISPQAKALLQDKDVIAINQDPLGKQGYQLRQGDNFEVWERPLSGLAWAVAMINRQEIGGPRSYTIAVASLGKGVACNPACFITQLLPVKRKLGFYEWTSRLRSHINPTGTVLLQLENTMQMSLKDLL

This experiment has as its target Alpha-galactosidase A (Homo sapiens) (UniProt P06280). The experiment in a line: Confirmation of Inhibitors of Human alpha-Galactosidase Using Spleen Homogenate. Also: 0% is about no effect. The settings on record: alpha-galactosidase enzyme activity; series mostly up to 56.2 µM; activity change: at the top concentration. The text has this:
NIH Chemical Genomics Center [NCGC]
NIH Molecular Libraries Probe Production Centers Network [MLPCN]
Assay Submitter (PI): Wei Zheng
Alpha-galactosidase is a homodimeric glycoprotein that hydrolyzes the terminal alpha-galactosyl moieties from glycolipids and glycoproteins. Deficiency of this enzyme results in Fabry Disease with progressive accumulation of globotriaosylceramide and other glycosphingolipids in vascular endothelial cells that causes renal failure, myocardial infarction and stroke, and premature death in patients. It has been reported that the improper folding and trafficking of alpha-galactosidase resulting from genetic mutations may account for a significant number of Fabry patients. […] We optimized this alpha-galactosidase assay in 1536-well plate format for identification of novel small molecule inhibitors or activators with structures other than the sugar analogs in order to develop new pharmacological chaperones. In particular, this assay is directed towards discovering compounds active in more natural setting, tissue homogenate, that may have been missed by screens of the purified enzyme under more stringent conditions. This assay attempted to confirm hits from the primary screening.
NCGC Assay Protocol Summary:
This is a fluorogenic enzyme assay with 4-methylumbelliferyl-alpha-D-galactopyranoside as the substrate and human spleen homogenate containing alpha-galactosidase as the enzyme preparation. Upon hydrolysis of this fluorogenic substrate, the resulting product, 4-methylumbelliferone (which excites at 365 nm and emits at 440 nm) can be detected by a fluorescence plate reader. Data were normalized to the controls for basal activity (without enzyme) and 100% activity (with enzyme). The AC50 values were determined from concentration-response data modeled with the standard Hill equation.
Assay buffer: 50 mM citric acid (titrated with potassium phosphate to pH 5.0), 0.01% Tween-20 (pH 5.0 is an optimal condition for this enzyme assay)
1536-well assay protocol for the alpha-galactosidase from human spleen homogenate:
(1) Add 2 ul/well spleen homogenate (1 ug)
(2) Add 23 nL compounds in DMSO solution. The final titration was 0.5 nM to 58 uM.
(3) Add 2 ul of substrate (1 mM final)
(4) Incubate at 37C for 40 min
(5) Add 2 ul stop solution (1M NaOH and 1M Glycine mixture, pH 10)
(6) Detect the assay plate in a ViewLux plate reader (PerkinElmer) with Ex=365 nm and Em=440nm.
Keywords: Alpha-galactosidase, Fabry Disease, pharmacological chaperone, chaperone therapy, high throughput screening, alpha- galactosidase inhibitor, MLSMR, MLSCN, NIH Roadmap, qHTS and NCGC
Turning to `Cc1ccc2c(CN3CC=C(c4ccccc4)CC3)cc(=O)oc2c1C`, the “activity change” value is 0.701% (inactive).
On the same count and under the same terms, the result for `Cc1cc(C(=O)CS(=O)(=O)c2ccc(F)cc2)cc(C)c1OC(=O)N(C)C` reads 2.73% [at 23.6 µM] (inactive); that for `Cc1cc(/C=C2/C(=O)NC(=O)N(Cc3ccco3)C2=O)c(C)n1-c1ccc(C(=O)O)cc1`, 1.17% (inactive).
As to `CCCCC/C=C\C/C=C\C/C=C\C/C=C\CCCC(=O)NCCCC(=O)O`, the “activity change” value was -14.3% (inactive).
For `OC[C@@H]1[C@@H](O)[C@H](O)[C@H]2[C@@H](O)CCN21`, the “activity change” value was -8.3% (inactive).
On to `CCOc1ccc2cc(C#N)c(=O)oc2c1`, for which the “activity change” value was 1.36% (inactive).
`CC(C)(C)c1cc(C=C(C#N)C#N)cc(C(C)(C)C)c1O`: the “activity change” value was -10.5% (inactive).
As for `O=c1[nH]c(CN2CC=C(c3ccccc3)CC2)nc2scc(-c3cccs3)c12`, the “activity change” value is -0.863% (inactive).
On the same count and under the same terms, the result for `O[C@@H]1[C@H](O)[C@H]2[C@@H](O)CCN2C[C@@H]1O` reads -6.64% [at 287 µM] (inactive); that for `C/C(O)=C(/C#N)C(=O)Nc1cc(Br)ccc1Br`, -8.06% (inactive).
For the compound `O[C@H]1[C@H](O)[C@@H](O)CN2CC[C@H](O)[C@H]12`, the outcome was inactive.
Regarding `CC(=O)[O][Hg][c]1ccccc1`, the “activity change” value is 4.67% [at 287 µM] (inactive).
Same read-out and setting: the same measure for `Cc1[nH]c2ccccc2c1C1=CCNCC1`: 0.948% (inactive); for `CC(=O)Nc1ccc(OC(=O)c2ccccc2N)cc1`: 6.81% [at 23.6 µM] (inactive); for `O=C(O)c1ccccc1-c1c2cc(Br)c(=O)cc-2oc2[c]([Hg])c(O)c(Br)cc12`: -13.4% [at 287 µM] (inactive).
Consider `COc1ccc(Cc2nccc3cc(OC)c(OC)cc23)cc1OC`, for which the “activity change” value is -3.36% (inactive).
For the compound `Cc1cc(/C=C2\C(=O)NC(=O)N(c3ccc(F)cc3)C2=O)c(C)n1-c1ccc(C(=O)O)cc1`, the “activity change” value is 0.884% (inactive).
On the same count and under the same terms, the same measure for `C/C=C(/C)C(=O)O[C@H]1C(C)=C2C([C@@H]1OC(=O)CCCCCCC)[C@@](C)(OC(C)=O)C[C@@H](OC(=O)CCC)[C@@]1(O)[C@H]2OC(=O)[C@@]1(C)O` (stereo partly drawn): -13.8% (inactive).

(Values after PubChem BioAssay AID2108 (National Center for Advancing Translational Sciences (NCATS), 2009).)
